Compounds with a hit are over-represented: about 28% of the library has one in this group of screens.
CYP2C9 inhib = blockers of cytochrome P450 2C9 activity – biochemical, luminescence, ADME assay, primary screen; P11712; CYP2C9 Supersomes, luciferin-H conversion; inhibition, % at 5 µM; actives 20% (n = 96,000);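 active = blocking of liver enzyme CYP2C9 beyond about 50% at 5 µM, limit read from the data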
CYP2C19 inh = blockers of cytochrome P450 2C19 activity – biochemical, luminescence, ADME assay, primary screen; inhibition, % at 5 µM; actives 21% (n = 96,000); CYP2C19 Supersomes, luciferin-H EGE luminescence, 30 min;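 active = CYP2C19 inhibition above a set limit at 5 µM in the primary screen, cut at about 50% in these data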
PLK1 PBD inh = Plk1 polo box domain binding inhibitors, primary screen, biochemical, fluorescence polarization; actives 0.13% (n = 97,000); AID 693, 2007; inhibition, %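 (tested at about 20 µM)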; Plk1 PBD phosphopeptide binding; in the data active = inhibition above about 34%, passing the limit was not always enough
Target sequence (P53350 whole entry, looked up, the tested form may be a part): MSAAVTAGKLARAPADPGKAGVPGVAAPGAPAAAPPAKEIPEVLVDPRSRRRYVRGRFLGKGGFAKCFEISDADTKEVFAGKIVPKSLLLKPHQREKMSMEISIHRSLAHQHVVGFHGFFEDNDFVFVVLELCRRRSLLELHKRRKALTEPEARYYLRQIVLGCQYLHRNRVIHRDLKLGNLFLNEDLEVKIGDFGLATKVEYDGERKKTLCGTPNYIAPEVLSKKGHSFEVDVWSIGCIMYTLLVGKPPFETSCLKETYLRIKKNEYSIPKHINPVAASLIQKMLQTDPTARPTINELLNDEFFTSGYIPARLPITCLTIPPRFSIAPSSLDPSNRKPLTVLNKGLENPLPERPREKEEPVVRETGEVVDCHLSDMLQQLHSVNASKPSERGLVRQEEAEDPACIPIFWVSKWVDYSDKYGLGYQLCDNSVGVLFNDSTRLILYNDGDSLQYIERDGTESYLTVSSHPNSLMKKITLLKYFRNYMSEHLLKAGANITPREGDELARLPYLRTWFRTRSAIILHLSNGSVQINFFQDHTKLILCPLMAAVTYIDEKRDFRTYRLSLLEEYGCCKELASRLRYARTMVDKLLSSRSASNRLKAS
PLK1 inh = human PLK1 kinase inhibitors, primary screen, biochemical, TR-FRET; actives 0.53% (n = 97,000); Serine/threonine-protein kinase PLK1 (Homo sapiens), P53350; recombinant PLK1 kinase, TR-FRET peptide phosphorylation; inhibition, % at 10 µM;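 active = inhibition of 50% or more in the single-concentration screen; inactive = inhibition below 50%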
CYP2C19 act = human CYP2C19 activators, primary screen, biochemical, luminescence; Cytochrome P450 2C19 (Homo sapiens), P33261; recombinant CYP2C19, luciferin-H EGE luminescence; stronger effect = higher value; 0 = fully inhibited enzyme, 1 = untreated enzyme; activation factor at 5 µM; 96,000 tested, under 10 active; AID 1025, 2008;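 active = activation factor of at least 2 at 5 µM in the primary screen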
CYP2C9 activ = human CYP2C9 activators, primary screen, biochemical, luminescence; Cytochrome P450 2C9 (Homo sapiens), P11712; recombinant CYP2C9, luciferin-H conversion; stronger effect = higher value; factor 1 = untreated enzyme, 0 = blocked; activation factor at 5 µM; actives 1.4% (n = 96,000); AID 1024, 2008;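 active = activation factor of 2 or more for CYP2C9 at a 5 µM dose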
Numbers stand for hits; - = inactive; . = not tested or not shown.

SMILES | CYP2C9 inhib | CYP2C19 inh | PLK1 PBD inh | PLK1 inh | CYP2C19 act | CYP2C9 activ
COc1cc(OC)cc(C(=O)NC(=S)Nc2cccnc2)c1 | 78 | 76 | - | - | - | -
COc1ccc(S(=O)(=O)N(C)Cc2cccs2)cc1Br | - | 96 | - | - | - | -
N#C/C(=C\c1ccc[nH]1)Sc1nc2ccccc2s1 | 77 | 92 | . | . | - | -
O=[N+]([O-])c1cc(S(=O)(=O)Nc2ccccc2)ccc1-n1nnc2ccccc21 | 72.0 | 50.7 | - | - | - | -
CSc1cccc(NC(=O)CN(C)S(=O)(=O)c2ccc(F)cc2)c1 | - | 63 | - | - | - | -
CN1C(=S)SC(/[N+]([O-])=C\c2ccco2)C1(C)C (stereo not given) | - | - | - | - | - | -
c1ccc(CCn2nnnc2C(c2cccnc2)N2CCN(c3ccccc3)CC2)cc1 (stereo not given) | 73 | 81 | - | - | - | -
CCn1c(SCC(=O)Nc2ccc(C(C)=O)cc2)nc2nc3c(cc2c1=O)CCCC3 | 67.6 | - | - | - | - | -
CCc1nc(N2CCN(C(=O)c3ccco3)CC2)c2c3c(sc2n1)CCCC3 | - | - | - | - | - | -
CCOC(=O)c1c(C=O)c(C)n(Cc2ccc(C)cc2)c1C | 96 | 76 | - | - | - | -
COc1ccc(-c2nnc3c4ccccc4c(C)nn23)cc1 | - | - | - | - | - | -
O=C1c2ccc(Oc3ccc4c(c3)C(=O)N(CCCCO)C4=O)cc2C(=O)N1CCCCO | 85.9 | 83.7 | - | - | - | -
COc1ccc(Nc2nc(NCc3ccco3)nc(N/N=C/c3ccccc3)n2)cc1 | 61 | - | - | - | - | -
Cc1ccc(C)c2c1[nH]c1ccc([N+](=O)[O-])cc12 | 60.8 | 78.0 | - | - | - | -
COC(=O)Nc1c(C)nn(Cc2ccccc2C)c1C | - | 58 | - | - | - | -
O=C(O)C1C2C=CC3(CN(Cc4ccco4)C(=O)C13)O2 (stereo not given) | - | - | - | 58 | - | -
Cc1ccc(NC(=O)COC(=O)c2ccc3c(c2)NC(=O)C2CCCN32)cc1C (stereo not given) | - | - | - | - | - | -
Cc1ccc(N(C(C)C(=O)N2CCC(C)CC2)S(C)(=O)=O)cc1C (stereo not given) | - | - | - | - | - | -
COc1ccc(C(=O)Nc2oc(-c3ccccc3)c(-c3ccccc3)c2C#N)cc1OC | 74 | - | - | - | - | -
N#Cc1ccc(-c2ccc3c(c2)OCO3)nc1SCC(=O)OCc1ccccc1 | 92.1 | - | - | - | - | -
Cn1c(=O)c2c(nc(CN3CCN(C(=O)c4ccco4)CC3)n2Cc2ccc(Cl)cc2)n(C)c1=O | - | - | - | - | - | -
COc1ccccc1NC(=O)N1CCN(c2cc(-c3ccccc3)nc3ncnn23)CC1 | - | - | - | - | - | -
Cn1cc(C(=O)Nc2cccc(F)c2)cn1 | - | - | - | - | - | -
COC(=O)C1=C(C)N=C2SC(C)C(=O)N2C1c1cccc(F)c1 (stereo not given) | - | - | - | - | - | -
Cc1ccc(-c2nn(-c3ccccc3)cc2C=C2C(=O)CC(C)(C)CC2=O)cc1 | . | . | - | - | . | .
SMILES | CYP2C9 inhib | CYP2C19 inh | PLK1 PBD inh | PLK1 inh | CYP2C19 act | CYP2C9 activ
O=C(NCc1ccc(Cl)cc1)c1cccnc1 | - | 66 | - | - | - | -
Cc1ccc(C)c(N2CCN(C(=O)CCS(=O)(=O)c3cccc4nonc34)CC2)c1 | 73 | 62 | . | . | - | -
CCCN(CCC)C(=O)c1ccc2c(c1)OCO2 | . | . | - | - | . | .
Cc1ccc(S(=O)(=O)C(C#N)c2nc3ccccc3nc2N2CCN(C)CC2)cc1C (stereo not given) | 75 | - | - | - | - | -
COc1cccc(/C=N/n2c(-c3cccs3)n[nH]c2=S)c1 | - | - | - | - | - | -
CC(c1cccnc1)N(CCN(C)C)C(=O)Nc1ccc(Cl)cc1 (stereo not given) | - | - | - | - | - | -
CCOC(=O)CC1C(=O)NCCN1Cc1cccc(C(F)(F)F)c1 (stereo not given) | - | 55 | - | - | - | -
CCOC(=O)c1c(-c2ccc(C)cc2)cn2ccccc12 | - | - | - | - | - | -
CC(CNS(=O)(=O)c1cc(Cl)ccc1Cl)CN(C)C (stereo not given) | - | - | - | - | - | -
O=C(CCCOc1ccc(Cl)cc1)NCC1CCCO1 (stereo not given) | - | - | - | - | - | -
CC[C@H](C)[C@H](NC(=O)c1ccc(Cl)cc1)C(=O)OCC(=O)c1ccc2c(c1)NC(=O)CO2 | 56 | - | - | - | - | -
CSCCC(NC(=O)c1ccccc1)C(=O)OCC(=O)Nc1ccc(C)c(Cl)c1 (stereo not given) | 82.1 | - | - | - | - | -

Screening data deposited in PubChem BioAssay by several laboratories.
